# Screens as filed in PubChem.
# An excerpt weighted towards active compounds, which were near 0.99% of everything screened.
# TRPV1 potentiator = enhances activation of the human vanilloid receptor TRPV1 | potentiation, % at 8.33 µM | hit rate 0.02% among 320,000 | Q8NER1 | TRPV1-expressing cells, Fluo-8 calcium influx, capsaicin EC20 potentiation; in the data active means potentiation above about 80%; inconclusive means between about 30% and that limit; further: 0% is about no effect
# Target sequence (Q8NER1 whole entry, looked up): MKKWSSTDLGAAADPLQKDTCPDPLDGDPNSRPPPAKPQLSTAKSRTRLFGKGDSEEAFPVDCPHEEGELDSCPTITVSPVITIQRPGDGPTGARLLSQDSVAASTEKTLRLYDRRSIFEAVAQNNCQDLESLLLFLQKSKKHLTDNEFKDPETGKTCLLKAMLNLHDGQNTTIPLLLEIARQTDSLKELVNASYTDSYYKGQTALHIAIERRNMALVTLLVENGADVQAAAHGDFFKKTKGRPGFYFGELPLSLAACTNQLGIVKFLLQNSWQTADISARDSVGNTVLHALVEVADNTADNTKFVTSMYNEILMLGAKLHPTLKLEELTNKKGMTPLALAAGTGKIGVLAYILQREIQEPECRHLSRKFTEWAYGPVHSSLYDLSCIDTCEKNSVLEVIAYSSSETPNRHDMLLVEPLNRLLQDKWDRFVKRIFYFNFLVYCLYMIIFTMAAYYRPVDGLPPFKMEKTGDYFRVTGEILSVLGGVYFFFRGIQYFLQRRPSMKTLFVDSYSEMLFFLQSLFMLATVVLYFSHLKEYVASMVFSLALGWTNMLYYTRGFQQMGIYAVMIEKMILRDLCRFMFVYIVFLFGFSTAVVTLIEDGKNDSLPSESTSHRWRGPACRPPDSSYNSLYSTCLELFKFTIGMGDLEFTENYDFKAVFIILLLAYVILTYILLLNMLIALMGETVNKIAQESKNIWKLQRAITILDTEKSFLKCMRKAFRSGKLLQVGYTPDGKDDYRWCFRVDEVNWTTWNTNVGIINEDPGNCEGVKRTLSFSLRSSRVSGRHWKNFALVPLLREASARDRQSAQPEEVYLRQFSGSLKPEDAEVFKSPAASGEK
#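 Cells expressing TRPV1 were dye-loaded with Fluo-8 and read kinetically: 10 s baseline, 3 min after compound (agonist portion), then 2 min after EC20 capsaicin (allosteric enhancer portion). Calcium-bound dye fluorescence at 480/520 nm.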
# TRPML1 blocker = blocks the human TRPML1 channel. Q9GZU1. TRPML1-inducible cells, Ca2+ dye fluorescence, FDSS; active compounds read low; inhibition of EC80 agonist-evoked calcium signal. activity change, negative = inhibition, % (concentration not given with the values). hit rate 0.02% among 390,000. AID 624415; in the data active means activity change below about -50%; inconclusive means between about -30% and that limit;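 further: stimulus is agonist 54-4 at its EC80 concentration; on the % scale 0 is the no-effect control and ±100 the full control effect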
#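 TRPML1-DL cells, Tet-induced overnight (~16 h, 37 °C) at 1,500 cells/well, were loaded with Ca8 no-wash dye plus quencher for 45-90 min at room temperature. Compounds were pinned during FDSS kinetic reading; agonist 54-4 at EC80 (4 uM final) then added.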
# TRPML1 ag = agonists of human TRPML1 channel | Q9GZU1 | TRPML1-expressing cells, Ca2+ dye fluorescence, FDSS | activation, % (no concentration beside the values) | hit rate 0.12% among 410,000 | AID 624414; in the data active means activation above about 50%; inconclusive means mostly about 30% to 49%; further: 0% is about no effect
#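 Calcium fluorescence on an FDSS kinetic reader gave the read-out. Tet-induced TRPML1-DL cells were plated overnight, dye-loaded (Ca8 with quencher, 45-90 min, room temperature, dark), then read 110 s after compound addition, and again 110 s after 4uM final 54-4 (EC80).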
# TRHR enhancer = allosteric enhancers of human TRH receptor; P34981; TRHR cells, fluo-8 calcium fluorescence, EC20 TRH enhancement; enhancement, % at 2 µM; hit rate 0.66% among 360,000; in the data active means enhancement above about 30%; further: 0% is about no effect
#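 TRHR-expressing cells loaded with fluo-8 calcium dye were read kinetically (ex 480/em 530) during compound addition, then stimulated with an EC20 of TRH (10 nM final). Enhancement of the Gq-mediated intracellular calcium response was scored.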
# TRHR ag = activates the human TRH receptor; P34981; TRHR cells, calcium flux fluo-8, FDSS agonist mode; activation, % at 2 µM; hit rate 0.18% among 360,000; in the data active means activation above about 30%; further: 0% is about no effect
#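 TRHR-expressing cells loaded with fluo-8 calcium dye; 23 nL library compound pin-transferred, kinetic FDSS fluorescence (Ex 480/Em 530) recorded about 180 s for agonist-induced calcium release, before a 10 nM TRH EC20 addition for potentiator mode.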
# TRPV1 agonist = human TRPV1 agonism; hit rate 0.19% among 320,000; activation, % at 8.33 µM; Q8NER1; TRPV1-expressing cells, Fluo-8 calcium influx, agonist mode; AID 540275; in the data active means activation above about 80%; inconclusive means between about 30% and that limit; further: 0% is about no effect
#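 TRPV1-expressing cells were cultured overnight at 35.5C and loaded with Fluo-8 calcium dye for 40 to 90 min at room temperature. After a 10 s baseline, compound was added and calcium influx was read kinetically for 3 min (ex 480/em 520 nm).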
# The depositor's hits bear a star; ? = inconclusive; / = not tested or not shown; ! = a repeat was not active.
SMILES,TRPV1 potentiator,TRPML1 blocker,TRPML1 ag,TRHR enhancer,TRHR ag,TRPV1 agonist
C=CCOc1ccc(C2C(C(=O)c3cccs3)=C(O)C(=O)N2c2nnc(C)s2)cc1 (stereo not given),/,10,?,/,/,/
CCN(Cc1ccccc1)c1ccc(/C=C/c2nccc3ccccc23)cc1,/,/,22,/,/,/
Cc1cc(C)c2c(=O)c3c(oc2c1)C(=O)N(CCO)C3c1cccc(O)c1 (stereo not given),-11,-56*,0,1,0,-1
CCN(CC)c1ccc(/C=C/c2cc(-c3ccccc3)c3ccccc3n2)cc1,2,-19,0,28,89*,?
CCNc1ccc2noc3c2c1C(=O)c1ccccc1-3,-2,4,63*,31*,122*,?
O=C1c2cccc3c(N4CCCCC4)ccc(c23)C(=O)N1c1ccc(O)cc1,-3,15,?,-6,134*,?
Cc1ccc(-n2c(=O)c3sccc3n(CC(=O)NC3CCCC3)c2=O)cc1,26,-10,0,-1,-1,-4
CN(C)c1ccc(/C=C/c2ccnc3ccc(Cl)cc23)cc1,/,/,5,/,/,/
O=C1CCCc2ccccc2N1Cc1ccc(F)cc1,18,-11,1,9,-1,2
CCOc1ccc2[nH]c(=O)c(CN(CCN3CCOCC3)Cc3nnnn3C(C)(C)CC)cc2c1,2,22,0,30*,0,7
O=C(CNC(=O)C1CCCCC1)OC(C(=O)Nc1cc(C(F)(F)F)ccc1Cl)c1ccccc1 (stereo not given),/,/,/,-1,-2,/
CC(C)(C)OC(=O)Cc1nnc(-c2cc3ccccc3[nH]2)o1,/,/,/,-7,1,/
Cc1cccc(N2CCN(c3ncnc4c3c(-c3ccccc3)cn4-c3ccccc3)CC2C)c1 (stereo not given),/,-26,51*,4,0,/
O=C(CCCn1c(=O)[nH]c2ccccc2c1=O)N1CCN(c2ccccn2)CC1,12,11,-1,1,0,3
Cc1cc(/C=C2\NC(=S)N(C)C2=O)ccc1N1CCCC1,-1,-11,94*,32*,142*,89*
CC(=O)c1cccc(NC(=O)COC(=O)c2ccccc2C)c1,6,13,-1,31*,-1,1
CCCCSc1nc(O)c(C2OC(=O)c3c2ccc(OC)c3OC)c(=O)n1-c1ccccc1 (stereo not given),7,4,-1,31*,0,2
CCC(C)NC(=O)C1=CCN(S(=O)(=O)c2ccc(C)cc2)CC1 (stereo not given),4,-54*,0,-3,0,-3
Nc1nc(=S)c2n[nH]nc2[nH]1,/,/,0,/,/,/
COc1ccc2oc(=O)c(C(=O)NCCc3c(C)[nH]c4c(C)cccc34)cc2c1,/,-17,3,51*,0,/
Cc1nc(Nc2cccc(Cl)c2)c2oc3ccccc3c2n1,14,5,1,-5,-1,86*
COc1ccc(C(=O)Nc2ccc(S(=O)(=O)N3CCOCC3)cc2)cc1,/,-12,1,/,/,/
O=C(CNC(=O)C1CCCCC1)OCC(=O)c1ccc(C2CCCCC2)cc1,/,/,-1,/,/,/
O=C1CN(S(=O)(=O)c2ccc3c(c2)OCCO3)CCN1S(=O)(=O)c1c(F)cccc1F,/,/,/,-3,-1,/
COc1cccc(NC(=O)NCCc2ccc(Cl)cc2)c1,-8,0,0,-5,-1,?
SMILES,TRPV1 potentiator,TRPML1 blocker,TRPML1 ag,TRHR enhancer,TRHR ag,TRPV1 agonist
CC(C)CNC(=O)CN1C(=O)NC2(CCCc3ccccc32)C1=O (stereo not given),3,5,7,31*,-1,2
COc1ccc(CCNC(=S)NCc2ccc(Cl)c(Cl)c2)cc1OC,-1,17,1,-5,0,81*
CC(=O)NC1=C(C#N)CCC1,/,/,0,/,/,/
COc1ccc(N=Nc2nc3ccc(Br)cc3n2C)cc1,-11,-6,54*,4,0,1
COC(=O)c1ccc(NC(=O)CSCc2ccccc2C)cc1,-3,0,0,40*,0,27
CCCCNC(=S)N1CCN(C(c2ccccc2)c2ccccc2)CC1,7,22,1,-3,11,81*
CCCCCCCC(=O)N/N=C(\C)c1ccc(O)cc1O,0,-11,57*,-2,1,5
COc1ccc(S(=O)(=O)N2CC3CCCN3c3ccc(C(F)(F)F)cc32)cc1 (stereo not given),?,-7,80*,3,0,-1
Cc1nnc2sc(SCc3ccccc3)nn2c1=O,8,/,/,34*,0,-3
Clc1ccc[n+](CCCCC[n+]2cccc(Cl)c2)c1,/,/,-1,/,/,/
Cc1cc(=O)n(-c2ccc(Cl)cc2)c(=O)[nH]1,22,3,0,3,2,-1
CC[N+]1(CC(=O)c2ccc(Cl)cc2)CCCCC1,/,/,0,/,/,/
COc1ccc(CNC(=O)C/C(C)=N/NC(=O)COc2ccc(C)cc2Br)cc1,3,-11,-1,32*,0,1
CC(=O)N1CCN(S(=O)(=O)c2cccc(C(=O)OCC(=O)N3CC(=O)Nc4ccccc43)c2)CC1,6,25,1,-4,0,1
Cc1ccccc1OCc1nc2ccc(S(=O)(=O)N3CCOCC3)cc2[nH]1,-5,5,-1,2,1,?
CCC(C)c1ccc(NC(=O)c2ccco2)cc1 (stereo not given),6,/,/,0,-1,82*
O=C(COC(=O)CNC(=O)c1ccccc1)Nc1cc(C(F)(F)F)ccc1Cl,/,/,/,-1,1,/
O=C(CCSCc1ccc(Cl)cc1)NCCc1ccccc1,-6,0,0,0,0,?
O=C(NN=Cc1c(O)ccc2ccccc12)c1ccncc1,/,-5,?,/,/,/
O=C(Nc1ccc(Cc2ccc(NC(=O)N3CCOCC3)cc2)cc1)N1CCOCC1,-2,10,0,-3,0,1
Cc1ccc(S(=O)(=O)Nc2ccccc2NS(=O)(=O)c2ccc(C)cc2)cc1,/,/,-1,/,/,/
C=CCN1C(=O)/C(=C/c2ccc(N(C)C)cc2)S/C1=N\c1nnc(CC)s1,9,/,/,7,53*,28
O=C(COC(=O)/C=C/c1ccc(F)cc1)Nc1cccc(S(=O)(=O)N2CCCC2)c1,7,22,5,-3,1,-1
Cc1cccc(N2CCN(C(=O)CCCn3c(=O)[nH]c4ccsc4c3=O)CC2C)c1 (stereo not given),4,-11,3,4,-1,2
COc1cc(CNC(=O)CCCC/C=C/C(C)C)ccc1O,-2,-21,1,6,0,103*
CCn1c2ccccc2c2cc(/C=C3\C=Cc4ccccc43)ccc21,/,/,0,/,/,/
